From PubChem
Mcl-1 Bim block = human Bim-Mcl-1 interaction inhibition; Q07820; Bead-based flow cytometry, Bim peptide-Mcl-1 binding; inhibition, % at 10 µM; hit rate 0.1% among 190,000; in the data active = inhibition above about 40%;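 note: 0% = no compound tracer wells and 100% = peptide blocker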
m-calpain inh = blocks pig calpain II enzyme activity; hit rate 0.37% among 220,000; inhibition, % at 16 µM; purified calpain II, fluorogenic peptide substrate, 30 min; AID 1236;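 active = inhibition above about 50%, limit read from the data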
Mcl1 Noxa PPI = disrupts binding of human Mcl-1 to Noxa peptide; TR-FRET Mcl-1/Noxa peptide binding, 2 h; Q07820; hit rate 1.5% among 220,000; inhibition, % at 21.7 µM;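 active = compounds that cut the protein-peptide binding signal by more than 50% relative to plate controls in a single-dose test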;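 note: His-tagged Mcl-1 with rhodamine Noxa BH3 peptide and terbium anti-His antibody; 0% = Mcl-1 plus Noxa peptide wells and 100% = peptide-only wells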
14-3-3 Bad inh = disrupts binding of bovine 14-3-3 zeta to phospho-Bad peptide. P63103. hit rate 0.71% among 220,000. inhibition, % at 21.7 µM. AID 781. TR-FRET 14-3-3zeta/Dy647-pBad peptide displacement, 1 h;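 active = inhibition above about 70%, limit read from the data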;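 note: 0% = full 14-3-3 plus peptide FRET controls and 100% = background without 14-3-3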
Target sequence (P63103 whole entry, looked up): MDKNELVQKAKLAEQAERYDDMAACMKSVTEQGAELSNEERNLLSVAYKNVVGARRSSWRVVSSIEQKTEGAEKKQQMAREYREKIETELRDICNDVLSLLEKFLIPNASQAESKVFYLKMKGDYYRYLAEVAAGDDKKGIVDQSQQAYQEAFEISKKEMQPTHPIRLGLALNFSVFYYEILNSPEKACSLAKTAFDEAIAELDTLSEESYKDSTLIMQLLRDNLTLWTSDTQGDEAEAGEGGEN
Mcl1 Bid PPI = Mcl-1/Bid interaction inhibition; Q07820; TR-FRET Mcl-1/Bid-Dy647 peptide binding, 1536-well; inhibition, % at 21.7 µM; hit rate 0.97% among 220,000;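 active = compounds that cut the binding signal by more than half at the single screening dose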;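 note: His-tagged Mcl-1 with europium anti-His antibody binding Bid BH3 peptide; 0% = Mcl-1 plus peptide wells and 100% = peptide-only wells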
p47phox inh = p47phox (human) inhibition; P14598; p47phox/p22phox peptide binding, fluorescence polarization, 2 h; inhibition, % at 24.7 µM; hit rate 0.53% among 220,000;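 active = inhibition above about 30%, limit read from the data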;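 note: 0% = p47phox with labelled peptide and 100% = labelled peptide alone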
Target sequence (P14598 whole entry, looked up): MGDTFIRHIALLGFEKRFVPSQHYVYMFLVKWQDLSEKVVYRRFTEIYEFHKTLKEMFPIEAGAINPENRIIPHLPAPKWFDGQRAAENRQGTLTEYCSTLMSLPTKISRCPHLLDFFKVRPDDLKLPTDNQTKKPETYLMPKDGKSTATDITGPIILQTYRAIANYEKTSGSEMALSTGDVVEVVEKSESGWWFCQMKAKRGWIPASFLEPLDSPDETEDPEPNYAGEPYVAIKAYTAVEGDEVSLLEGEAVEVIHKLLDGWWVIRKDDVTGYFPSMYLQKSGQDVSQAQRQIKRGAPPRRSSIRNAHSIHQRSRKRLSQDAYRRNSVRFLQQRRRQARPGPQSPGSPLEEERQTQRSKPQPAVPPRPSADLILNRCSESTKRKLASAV
Numbers without * were called inactive; nt = not tested or not shown; [ ] = remark or other dose. A selection: hits, their analogues and other compounds. The true share with any hit is near 3.4%.

SMILES	Mcl-1 Bim block	m-calpain inh	Mcl1 Noxa PPI	14-3-3 Bad inh	Mcl1 Bid PPI	p47phox inh
COc1ccc2[nH]c3c(C)c4ccncc4c(C)c3c2c1	nt	-25.3	85.6*	49.9	-10.0	91.8*
Cc1ccccc1NC(=O)c1c2c(nc3ccccc13)CCC2	1.0	-32.2	19.3	-11.7	-56.3	-1.7
Cc1cccn2cc(COc3ccc(-c4ccccc4)cc3)nc12	-4.0	-177.3	10.9	79.2*	-8.1	-33.6
CCc1ccc(OCc2n[nH]c(=S)n2Cc2ccccc2)cc1	-7.0	53.8*	-1.1	-15.3	-23.9	-11.2
CC(C(=O)Nc1ccc2c(c1)OCCO2)N(C)Cc1c(F)cccc1Cl (stereo unspecified)	1.0	0.6	5.1	96.7*	-38.4	-10.2
O=C(O)c1ccccc1NS(=O)(=O)c1ccccc1C(F)(F)F	-2.0	18.0	53.1*	12.0	-4.9	4.0
Cc1c(C#N)c(O)n(C)c(=O)c1N=Nc1ccc(S(N)(=O)=O)cc1	5.0	7.9	27.8	-5.2	-29.9	-5.5
COc1ccc(NC(=S)N(CCCN2CCCC2)Cc2cccn2Cc2ccc(Cl)cc2)cc1Cl	0.0	-2.3	27.9	0.5	-30.2	43.1*
CCC(C)NCCCOc1c(C)cc(C)cc1Br (stereo unspecified)	0.0	15.0	118.9*	4.5	26.0	-5.5
Cc1cc(=O)[nH]c2c(N=Nc3ccc(O)cc3)c(N)nn12	21.0	1.8	56.9*	-11.2	-36.7	-61.0
CCn1c(-c2ccco2)n[nH]c1=S	1.0	-21.1	23.5	-1.4	0.9	-6.8
CC1=NNC(=O)c2ccccc2O1	2.0	-19.7	19.4	-0.7	-24.4	-17.1
N#Cc1c2nc3ccccc3nc2n2cc(NC(=O)c3ccc(F)cc3)ccc12	12.0	-68.1	111.3*	78.0*[fluorescence artefact?]	86.0*	55.0*
NS(=O)(=O)c1ccc(NC(=O)c2cccc(Cl)c2)cc1	nt	-7.4	1.2	-3.8	-18.9	0.3
CCN1CCc2c(sc(N)c2C#N)C1	1.0	-28.2	43.9	-0.8	-12.7	-56.8
COc1c(Cl)cc(Cl)cc1/C=C/C(=O)c1ccc(NC(=O)c2cccs2)cc1	-8.0	-77.8	17.8	-11.8	-11.8	-20.2
O=C(Cc1cccs1)Nc1nnc(SCc2cccc3ccccc23)s1	-3.0	-46.5	68.4*	-6.0	18.2	-23.4
O=C(COc1ccc(Cl)cc1Cl)NCC(=O)N/N=C/c1c[nH]c2ccccc12	-5.0	5.0	58.5*	15.0	20.5	-3.7
O=C(OCc1cc(=O)n2c(n1)sc1ccccc12)c1cccc(O)c1	-5.0	-37.4	66.8*	3.5	29.8	-37.4
CCS(=O)(=O)c1ccc(N)cc1	-3.0	1.1	19.5	10.9	21.7	-1.8
O=C(O)c1ccccc1NS(=O)(=O)c1cccc2cccnc12	-3.0	-12.2	-0.9	30.8	-3.6	-5.3
Cc1ccc(C(=O)N[C@H](C(=O)OCc2cc(=O)n3c(n2)sc2ccccc23)C(C)C)cc1	-3.0	-48.1	57.5*	-3.5	-8.8	-13.2
CCN(Cc1ccncc1)Cc1nc(Cc2ccccc2Cl)no1	0.0	18.4	11.7	-1.1	-62.6	1.6
CN1CCN(C(=S)NC(=O)c2ccc(Cl)cc2)CC1	-2.0	-70.7	67.7*	24.1	-32.6	-8.6
CN(CC(=O)NCc1ccco1)S(=O)(=O)c1ccc2c(c1)c(=O)n(C)c(=O)n2C	nt	9.2	17.2	4.0	4.3	4.3
SMILES	Mcl-1 Bim block	m-calpain inh	Mcl1 Noxa PPI	14-3-3 Bad inh	Mcl1 Bid PPI	p47phox inh
COc1ccc(NC(=O)CN2C(=O)/C(=C3\SC(=S)N(C4CCS(=O)(=O)C4)C3=O)c3ccccc32)cc1 (stereo unspecified)	nt	56.4*	89.1*	59.7	90.7*	52.4*
COc1cccc(C(c2c(N)[nH]c(=S)[nH]c2=O)c2c(N)[nH]c(=S)[nH]c2=O)c1	nt	10.7	-7.1	-1.4	-89.9	-17.9
CC1Cc2ccccc2N1C(=S)NC(=O)c1ccco1 (stereo unspecified)	-2.0	52.2*	6.1	-3.1	-30.9	23.9
Cc1cccc(S(=O)(=O)C(C#N)c2nc3ccccc3nc2N2CC(C)OC(C)C2)c1 (stereo unspecified)	0.0	-53.5	10.8	72.7*	-4.4	-10.7
Cc1nc(NCCc2cnc[nH]2)c2oc3ccccc3c2n1	0.0	nt	nt	nt	nt	nt
CCc1c(C(=O)Nc2cc(C)ccc2OC)[nH]c(C)c1C(C)=O	2.0	-110.4	5.5	-4.5	95.8*	-94.8
COc1ccc(-c2c(C(F)(F)F)oc3cc(OCC(=O)Nc4ccccc4C(F)(F)F)ccc3c2=O)cc1OC	-3.0	-51.3	-20.9	-7.3	-12.9	31.1*
COc1ccc(-c2cc3ccccc3oc2=O)cc1NC(=O)c1ccc([N+](=O)[O-])o1	3.0	-8.2	27.2	79.6*[fluorescence artefact?]	65.2*	40.2*
O=C(O)c1ccc(-c2ccc(/C=N/Nc3ccc([N+](=O)[O-])cc3)o2)cc1	nt	2.3	61.7*	-2.8	-49.2	-39.5
COc1ccc(-c2nnn(CC(=O)NCCc3c[nH]c4ccccc34)n2)cc1OC	0.0	-18.8	-5.9	15.7	-17.5	-8.8
CCOC(=O)C1CCCN(Cc2c(Cl)cccc2Cl)C1 (stereo unspecified)	-3.0	5.7	27.8	41.1	23.1	-15.4
C#CCOCCOCCOCCNc1nc(N2CCN(C(=O)[C@H](Cc3ccc(O)cc3)n3cc(CCO)nn3)CC2)nc(N2CCN(C(=O)[C@H](Cc3ccc(O)cc3)n3cc(CCO)nn3)CC2)n1	-2.0	-66.0	-30.3	73.0*	19.8	-8.2
CCCCn1nc(NC(=O)c2cccs2)c2cc3cc(OC)ccc3nc21	1.0	nt	nt	nt	nt	nt
Cc1ccc2c(c1)C1CCCC3C1N2CC(=O)N3Cc1ccccc1 (stereo unspecified)	-3.0	-237.8	51.5*	-14.8	-54.9	-19.6
COc1cc2c(cc1OC)CC(=O)NC=C2	-1.0	37.1	4.1	2.1	-20.5	4.4
O=C(COC(=O)Cc1ccc(Br)cc1)NCc1ccc(F)cc1	-2.0	38.1	-4.7	-1.9	-24.5	2.5
COc1ccc(C2CC23N=C(c2ccccc2)OC3=O)cc1 (stereo unspecified)	-11.0	27.5	11.5	16.9	9.6	2.7
CC(CN1CCN(C)CC1)OC(=O)c1ccccc1Cl (stereo unspecified)	0.0	22.0	7.4	84.9*	-36.5	3.0
Cn1c(=O)cc(Nc2ccccc2)c2c(=O)n(-c3ccccc3)c(=O)n(-c3ccccc3)c21	nt	20.2	15.8	-7.7	-20.2	-9.2
COc1cccc(C(=O)N2CCN(C3CCN(Cc4ccccc4)CC3)CC2)c1	3.0	13.1	33.4	57.5	15.2	-9.9
CCOc1cccc(CNc2ccc(O)cc2)c1OCc1ccc(Cl)cc1Cl	-4.0	67.6*	3.5	-11.6	-12.7	-12.9
CCC1CCCCN1C(=O)CCc1nnc(Cc2cc(OC)ccc2OC)o1 (stereo unspecified)	nt	8.5	-24.1	4.7	-2.6	3.3
COc1ccc(Nc2ccc(S(=O)(=O)N3CCCCC3)cc2[N+](=O)[O-])cc1Cl	-3.0	29.4	37.6	-5.3	-30.9	-5.0
O=[N+]([O-])c1cccc(N/N=C/c2cccc3ccccc23)c1	-2.0	29.5	58.6*	10.6	-12.6	-3.4
COc1cc(/C=N/NC(=O)COc2ccc(-n3cnnn3)cc2)ccc1OCC(N)=O	nt	-4.9	9.5	-0.7	8.9	1.8
C#CCOCCOCCOCCNc1nc(N2CCN(C(=O)[C@H](C)n3cc(CCCN=C(N)N)nn3)CC2)nc(N2CCN(C(=O)[C@H](C)n3cc(CCCN=C(N)N)nn3)CC2)n1	-5.0	2.2	14.7	10.7	6.2	6.6
